In PubChem BioAssay (NCI):
This is part of a sample that, as a whole, favours compounds with a hit. Of some 83,000 tested, about 20% had one in any assay.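 Method: cells in 96-well plates; compound added at one concentration; 48 h incubation; percent growth measured; values under 10 scored active.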 A number with no mark means an inactive call. Activity calls are given as the source filed them.

test system: RXF 393 renal; test: NCI-60 one-dose screen, 48 h (100 = growth as untreated, 0 = no growth, -100 = all killed); conditions: 10 µM unless noted

SMILES	growth
CCN1C(=O)N(CC)C2C1NC(=O)N2/N=C/C=C/c1ccccc1 (centres undefined)	32.3%
CN(C)CCCN1c2ccccc2CCc2ccccc21	78.6%
CC(CN1CCN(CC(C)Nc2ccnc3cc(Cl)ccc23)CC1)Nc1ccnc2cc(Cl)ccc12 (centres undefined)	-69.4% (active)
S=C(S)Oc1cccc2cccnc12	119%
CCn1c(Cc2ccccc2Nc2c(Cl)cccc2Cl)nnc1SCC(=O)Nc1cccc(OC)c1	90%
CCc1onc(-c2ccc(OC)cc2)c1-c1ccccc1OCCN(CC)CC	82.2%
COc1ccc(-c2cc(-c3ccc(OC)cc3)c3sc(=O)[nH]c3n2)cc1	77.7%
COc1ccc2nc3ccccc3c(NCc3ccc(C)cc3)c2c1	6.17% (active)
CS(=O)(=O)c1ccc(C(=O)Nc2ccc(Cl)c(-c3ccccn3)c2)c(Cl)c1	-52.9% (active)
